# Measured values: PubChem BioAssay AID1345085 (National Center for Advancing Translational Sciences (NCATS), 2018)
# Records with an inconclusive call do not appear. The source made the active and inactive calls. Calls come from the whole dose curve; as a rule, active = well fitted cell-killing curve with a large enough effect; inconclusive = small, poorly fitted or top-dose-only effect, or effect the other way; inactive = no such curve, though single readings can be large or run the other way.
# Tested on: C33A
# Test: Confirmatory qHTS for gynecologic anti-cancer compounds from libraries of approved drugs and bioactive compounds; note: nearly all actives have a fitted effect of over 55% in size
# Settings: gynecologic cancer cell panel viability, ATPlite luminescence, 48 h; series mostly up to 57.6 µM; activity change, negative = viability loss: at the top concentration
# How it was run: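 1,000 cells/well; 16 h pre-incubation 37 C, 5% CO2; pin-transferred cpd in DMSO, 11 conc (1:3), 57.5 uM–0.977 nM; 48 h; ATPlite, 15 min RT; luminescence → IC50.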
# % is set by controls: 0 for no effect and ±100 for the full control effect; potency is the fitted concentration of half-maximal effect.
Structure (SMILES),Potency,"activity change, negative = viability loss"
C/C=C(/C)C(=O)O[C@H]1C(C)=C2[C@H]([C@@H]1OC(=O)CCCCCCC)[C@@](C)(OC(C)=O)C[C@H](OC(=O)CCC)[C@@]1(O)[C@H]2OC(=O)[C@@]1(C)O,21.7 µM (active),–
CCNC(=O)C[C@@H]1N=C(c2ccc(Cl)cc2)c2cc(OC)ccc2-n2c(C)nnc21,–,-5.6% (inactive)
Cc1sc2c(c1C)C(c1ccc(Cl)cc1)=NC(CC(=O)OC(C)(C)C)c1nnc(C)n1-2 (stereo unspecified),–,-10.4% (inactive)
CCN1CCN(C(=O)Cc2ccc(Nc3ncc(F)c(Nc4ccc(C(=O)Nc5ccccc5Cl)cc4)n3)cc2)CC1,–,-12.3% (inactive)
CCC(=O)O[C@H]1CC[C@H]2[C@@H]3CCC4=CC(=O)CC[C@]4(C)[C@H]3CC[C@]12C,–,2.88% (inactive)
C[C@]12CC[C@H]3[C@@H](CCC4=CC(=O)CC[C@@H]43)[C@@H]1CC[C@@H]2OC(=O)CCc1ccccc1,–,8.47% (inactive)
